A selection: hits, their analogues and other compounds. The true share with any hit is near 6.8%.
Pf Dd2 inh: P. falciparum Dd2 growth inhibitors, primary screen, SYBR Green fluorescence, single dose replicates. 72 h; stronger effect = lower value. activity change, % at 10 µM. actives 2.3% (n = 94,000). AID 1159554, 2015; in the data active = activity change below about -80%; inconclusive = no clear call, values can overlap the other calls
T cruzi growth-1: T. cruzi intracellular proliferation inhibitors, primary screen, cell-based, beta-gal Tulahuen parasites, NIH3T3 host, luminescence. T. cruzi beta-gal in NIH3T3, GalScreen luminescence, 90 h. inhibition, % at 8.34 µM. actives 5.9% (n = 77,000). AID 624255, 2012;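 active = mean inhibition above about 93%, with at least 55% of replicates each passing it, limit read from the data, passing the limit was not always enough; inconclusive = only one of those two conditions holds; inactive = neither condition holds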
C diff HTS: C. difficile growth inhibitors, primary screen, HTS. Clostridium difficile clinical isolate growth, OD600, 24 h; stronger effect = lower value. growth activity, negative = inhibition, % at 16 µg/mL (by protocol). actives 0.25% (n = 86,000);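 active = mean growth activity at or below -80% and every replicate also at or below -80%; inconclusive = mean at or below -80% but some replicate above -80%; inactive = mean growth activity above -80%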;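 also: 0% = DMSO wells and -100% = levofloxacin 16 µg/mL wells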
T cruzi growth-2: T. cruzi intracellular proliferation inhibitors, confirmation, cell-based, NIH3T3 host, beta-gal parasite, luminescence, cherry-pick | shares compounds with T cruzi growth-1 | T. cruzi beta-gal in NIH3T3, GalScreen luminescence, 90 h | inhibition, % at 8.35 µM | actives 72% (n = 5,600) | AID 651739, 2012;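 active = mean replicate inhibition above about 95% and at least 55% of replicates individually reaching it, limit read from the data; inconclusive = only one of the two criteria is met; inactive = neither criterion is met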
T cruzi growth-3: inhibitors of intracellular T. cruzi replication, confirmation, NIH3T3 host cells, beta-gal parasites, cherry-pick, set 2; shares compounds with T cruzi growth-1; T. cruzi beta-gal in NIH3T3, GalScreen luminescence, 90 h; inhibition, % at 2.09 µM; actives 21% (n = 5,600);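 active = mean inhibition above about 95%, with at least 55% of replicates also reaching it, limit read from the data; inconclusive = meets just one of the two conditions; inactive = meets neither condition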;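 also: plate controls were neutral control median for no effect and positive control median for full effect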
3T3 cytotox: cytotoxicity in mouse NIH/3T3 fibroblasts, confirmation, cytotoxicity control for T. cruzi proliferation inhibitor project, cell-based, cherry-pick, single point; shares compounds with T cruzi growth-1; NIH/3T3 viability, CellTiter-Glo ATP luminescence, 90 h; cytotoxicity (signal decrease), % at 8.35 µM; actives 14% (n = 5,600); AID 651742, 2012;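 active = mean signal decrease across replicates above about 35% based on untreated-well scatter, with enough replicates individually passing, limit read from the data; inconclusive = no rule stated though some were filed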;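 also: 0% = median of neutral control wells and 100% = median of positive control wells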
3T3 cytotox 2: NIH/3T3 fibroblast cytotoxicity, confirmation, cytotoxicity control, cell-based, cherry-pick, single point, set 2. inhibition, % at 24.9 µM. actives 56% (n = 5,600). NIH/3T3 viability, CellTiter-Glo ATP luminescence, 90 h. shares compounds with T cruzi growth-1;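 active = mean loss of cell viability signal at or above a set limit, and enough replicates individually reaching it; inconclusive = meets only the mean limit or only the replicate share; inactive = meets neither condition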;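 also: 0% = median of neutral control wells and 100% = median of positive control wells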
An asterisk follows results filed as active; ? = inconclusive; . = no result given; ! = a repeat was not active.

SMILES	Pf Dd2 inh	T cruzi growth-1	C diff HTS	T cruzi growth-2	T cruzi growth-3	3T3 cytotox	3T3 cytotox 2
COc1ccc(C#Cc2cnc3c(c2)C(=O)N([C@H](C)CO)C[C@H](C)[C@@H](CN(C)C(=O)Nc2cccc(OC)c2)O3)cc1	-43	110*!	4	96*	47	-4	29*
CCC(=O)N1CCCCN2[C@H](CO)[C@H](c3ccc(C#CCOC)cc3)[C@H]2C1	-14	64	-2	.	.	.	.
C[C@H]1CCCCO[C@H](CN(C)Cc2ccc(C(F)(F)F)cc2)[C@@H](C)CN([C@@H](C)CO)C(=O)c2cc(NC(=O)NC3CCCCC3)ccc2O1	5	64	4	.	.	.	.
O=C(Nc1ccccc1)N1CCCCN2[C@@H](CO)[C@H](c3ccc(Br)cc3)[C@@H]2C1	-27	36	28	.	.	.	.
CCCNC(=O)N(C)C[C@@H]1Oc2cc(-c3ccncc3)ccc2S(=O)(=O)N([C@H](C)CO)C[C@H]1C	-1	107*	-2	87	76	1	13
Cc1ccc(S(=O)(=O)N(C)C[C@H]2OCc3ccccc3-c3c(n(C)c4ccccc34)C(=O)N([C@H](C)CO)C[C@H]2C)cc1	-8	62	.	.	.	.	.
O=C(Nc1ccccc1)N1CCCCN2[C@H](CO)[C@H](c3ccc(-c4ccncc4)cc3)[C@H]2C1	-13	96*	-4	94	65	-27	-4
CN(C)C(=O)c1ccc(-c2ccc3c(c2)[C@@H]2[C@@H](CCN2C(=O)c2ccc4c(c2)OCO4)[C@H](CO)N3)cc1	-9	?	2	104*	77	-26	-6
N#C[C@@H]1[C@@H](c2ccc(-c3ccc(F)cc3)cc2)[C@@H](CO)N1c1nc(-c2ccccc2)cs1	-40	105*	1	108*	96*	16	13
CCC(=O)N1CCCCN2[C@@H](CO)[C@@H](c3ccc(C#Cc4cccnc4)cc3)[C@@H]2C1	-24	111*	0	102*	76	8	8
O=S(=O)(Cc1ccccc1)N1CCCCN2[C@@H](CO)[C@@H](c3ccc(-c4cccnc4)cc3)[C@@H]2C1	-53	89	-11	.	.	.	.
C[C@@H]1CN([C@H](C)CO)S(=O)(=O)c2ccc(-c3cccc(C#N)c3)cc2O[C@@H]1CN(C)C(=O)C1CC1	-21	51	0	.	.	.	.
O=C(NC1CCCC1)N1CCCCN2[C@H](C1)[C@H](c1ccc(-c3ccncc3)cc1)[C@@H]2CO	-6	-5	-6	.	.	.	.
CN1c2ccc(-c3ccc(F)cc3)cc2[C@@H]2[C@@H](CCN2C(=O)c2ccccn2)[C@H]1CO	-7	35	-6	.	.	.	.
N#C[C@H]1[C@@H](c2ccc(C3=CCCCC3)cc2)[C@H](CO)N1C(=O)c1ccccn1	-3	31	9	.	.	.	.
COc1cccc(S(=O)(=O)N(C)C[C@H]2Oc3cc(C#CCC(C)C)ccc3S(=O)(=O)N([C@@H](C)CO)C[C@H]2C)c1	-77	?	7	96*	112*	18	66*
COc1ccc(COCC23Oc4ccccc4[C@H]([C@H]2CO)n2c(c4c(c(C(C)=O)c2=O)C(=O)N(C)C4=O)N3C)cc1	.	.	-1	.	.	.	.
C[C@@H]1CN([C@@H](C)CO)S(=O)(=O)c2ccc(-c3cncnc3)cc2O[C@H]1CN(C)Cc1ccncc1	-14	72	0	.	.	.	.
COc1ccccc1CNC(=O)C[C@H]1C[C@H]2c3cc(NC(=O)Nc4ccc(C(F)(F)F)cc4)ccc3O[C@H]2[C@H](CO)O1	-61	134*	7	107*	52	-20	-19
CCOC(=O)[C@H]1[C@@H]2C(=O)N3CCC[C@H]3[C@H](O[Si](C(C)C)(C(C)C)C(C)C)[C@H]2C=C2CCN(S(=O)(=O)c3ccc(C)cc3)C[C@H]21	.	.	4	.	.	.	.
Cc1cccc(-c2ccc([C@@H]3[C@@H](CO)N4CCCCN(CCC(F)(F)F)C[C@@H]34)cc2)c1	-22	93	24	.	.	.	.
Cc1ccc(S(=O)(=O)N2CC[C@@H]3[C@@H](CO)Nc4ccc(-c5ccccc5F)cc4[C@@H]32)cc1	-54	116*	3	100*	103*	15	17
C[C@@H]1CN([C@@H](C)CO)C(=O)c2cc(NS(C)(=O)=O)ccc2O[C@H]1CN(C)Cc1ccc(C(=O)Nc2ccccc2N)cc1	-8	53	-1	.	.	.	.
COc1ccc(S(=O)(=O)N(C)C[C@H]2OCc3ccccc3-c3c(n(C)c4ccccc34)C(=O)N([C@H](C)CO)C[C@@H]2C)cc1	22	-13	.	.	.	.	.
Cc1cccc(-c2ccc([C@H]3[C@@H](CO)N4CCCCN(CCC(F)(F)F)C[C@@H]34)cc2)c1	-36	?	23	94	84	45*	105*
SMILES	Pf Dd2 inh	T cruzi growth-1	C diff HTS	T cruzi growth-2	T cruzi growth-3	3T3 cytotox	3T3 cytotox 2
COc1ccc(CN(C)C[C@H]2OCCCC[C@H](C)Oc3ccc(NC(=O)Nc4ccc(F)cc4)cc3C(=O)N([C@@H](C)CO)C[C@@H]2C)cc1	-25	81	8	.	.	.	.
CC(C)C#Cc1ccc2c(c1)O[C@H](CN(C)Cc1ccccn1)[C@@H](C)CN([C@@H](C)CO)S2(=O)=O	-60	?	21	107*	79	0	78*
CN(C)C(=O)c1cccc(-c2ccc([C@H]3[C@@H](CO)N4CCCCN(C(=O)C5CCC5)C[C@H]34)cc2)c1	1	?	-11	107*	90	13	15
C[C@H](CO)N1C[C@H](C)[C@H](CN(C)C)Oc2cc(-c3ccccc3F)ccc2S1(=O)=O	-6	?	4	19	9	6	50*
C[C@H]1CN([C@@H](C)CO)S(=O)(=O)c2ccc(C#CCC3CCCC3)cc2O[C@@H]1CN(C)C	-55	73	31	.	.	.	.
C[C@@H]1CCCCO[C@H](CN(C)S(=O)(=O)c2ccccc2)[C@H](C)CN([C@@H](C)CO)C(=O)c2cc(NC(=O)Nc3ccccc3)ccc2O1	-41	51	.	.	.	.	.
CCS(=O)(=O)N1CC(=O)N2[C@H](CO)[C@@H](c3ccc(C#CCC4CCCC4)cc3)[C@H]2C1	-17	.	-11	.	.	.	.
C[C@@H]1CN([C@@H](C)CO)C(=O)c2cccc(NC(=O)c3ccc(-c4nccs4)cc3)c2O[C@H]1CN(C)C(=O)Nc1ccc(F)cc1	-27	4	-3	.	.	.	.
COc1ccc(S(=O)(=O)N(C)C[C@@H]2Oc3c(NC(=O)c4ccncc4)cccc3C(=O)N([C@H](C)CO)C[C@@H]2C)cc1	3	85	.	.	.	.	.
O=S(=O)(c1ccccc1F)N1CCCCN2[C@H](CO)[C@H](c3ccc(-c4ccncc4)cc3)[C@@H]2C1	-4	44	-11	.	.	.	.
